Screens (PubChem)
FAS TE block: FAS thioesterase (human) inhibition; inhibition, % at 15 µM; P49327; hit rate 0.67% among 360,000; recombinant FAS-TE, OMFH fluorogenic substrate, fluorescence endpoint; AID 602261;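 active = compounds whose normalised, plate-corrected inhibition of enzyme fluorescence in the single-dose primary screen is 50% or more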;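 also: 0% = DMSO with enzyme and 100% = substrate without enzyme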
Target sequence (P49327 whole entry, looked up): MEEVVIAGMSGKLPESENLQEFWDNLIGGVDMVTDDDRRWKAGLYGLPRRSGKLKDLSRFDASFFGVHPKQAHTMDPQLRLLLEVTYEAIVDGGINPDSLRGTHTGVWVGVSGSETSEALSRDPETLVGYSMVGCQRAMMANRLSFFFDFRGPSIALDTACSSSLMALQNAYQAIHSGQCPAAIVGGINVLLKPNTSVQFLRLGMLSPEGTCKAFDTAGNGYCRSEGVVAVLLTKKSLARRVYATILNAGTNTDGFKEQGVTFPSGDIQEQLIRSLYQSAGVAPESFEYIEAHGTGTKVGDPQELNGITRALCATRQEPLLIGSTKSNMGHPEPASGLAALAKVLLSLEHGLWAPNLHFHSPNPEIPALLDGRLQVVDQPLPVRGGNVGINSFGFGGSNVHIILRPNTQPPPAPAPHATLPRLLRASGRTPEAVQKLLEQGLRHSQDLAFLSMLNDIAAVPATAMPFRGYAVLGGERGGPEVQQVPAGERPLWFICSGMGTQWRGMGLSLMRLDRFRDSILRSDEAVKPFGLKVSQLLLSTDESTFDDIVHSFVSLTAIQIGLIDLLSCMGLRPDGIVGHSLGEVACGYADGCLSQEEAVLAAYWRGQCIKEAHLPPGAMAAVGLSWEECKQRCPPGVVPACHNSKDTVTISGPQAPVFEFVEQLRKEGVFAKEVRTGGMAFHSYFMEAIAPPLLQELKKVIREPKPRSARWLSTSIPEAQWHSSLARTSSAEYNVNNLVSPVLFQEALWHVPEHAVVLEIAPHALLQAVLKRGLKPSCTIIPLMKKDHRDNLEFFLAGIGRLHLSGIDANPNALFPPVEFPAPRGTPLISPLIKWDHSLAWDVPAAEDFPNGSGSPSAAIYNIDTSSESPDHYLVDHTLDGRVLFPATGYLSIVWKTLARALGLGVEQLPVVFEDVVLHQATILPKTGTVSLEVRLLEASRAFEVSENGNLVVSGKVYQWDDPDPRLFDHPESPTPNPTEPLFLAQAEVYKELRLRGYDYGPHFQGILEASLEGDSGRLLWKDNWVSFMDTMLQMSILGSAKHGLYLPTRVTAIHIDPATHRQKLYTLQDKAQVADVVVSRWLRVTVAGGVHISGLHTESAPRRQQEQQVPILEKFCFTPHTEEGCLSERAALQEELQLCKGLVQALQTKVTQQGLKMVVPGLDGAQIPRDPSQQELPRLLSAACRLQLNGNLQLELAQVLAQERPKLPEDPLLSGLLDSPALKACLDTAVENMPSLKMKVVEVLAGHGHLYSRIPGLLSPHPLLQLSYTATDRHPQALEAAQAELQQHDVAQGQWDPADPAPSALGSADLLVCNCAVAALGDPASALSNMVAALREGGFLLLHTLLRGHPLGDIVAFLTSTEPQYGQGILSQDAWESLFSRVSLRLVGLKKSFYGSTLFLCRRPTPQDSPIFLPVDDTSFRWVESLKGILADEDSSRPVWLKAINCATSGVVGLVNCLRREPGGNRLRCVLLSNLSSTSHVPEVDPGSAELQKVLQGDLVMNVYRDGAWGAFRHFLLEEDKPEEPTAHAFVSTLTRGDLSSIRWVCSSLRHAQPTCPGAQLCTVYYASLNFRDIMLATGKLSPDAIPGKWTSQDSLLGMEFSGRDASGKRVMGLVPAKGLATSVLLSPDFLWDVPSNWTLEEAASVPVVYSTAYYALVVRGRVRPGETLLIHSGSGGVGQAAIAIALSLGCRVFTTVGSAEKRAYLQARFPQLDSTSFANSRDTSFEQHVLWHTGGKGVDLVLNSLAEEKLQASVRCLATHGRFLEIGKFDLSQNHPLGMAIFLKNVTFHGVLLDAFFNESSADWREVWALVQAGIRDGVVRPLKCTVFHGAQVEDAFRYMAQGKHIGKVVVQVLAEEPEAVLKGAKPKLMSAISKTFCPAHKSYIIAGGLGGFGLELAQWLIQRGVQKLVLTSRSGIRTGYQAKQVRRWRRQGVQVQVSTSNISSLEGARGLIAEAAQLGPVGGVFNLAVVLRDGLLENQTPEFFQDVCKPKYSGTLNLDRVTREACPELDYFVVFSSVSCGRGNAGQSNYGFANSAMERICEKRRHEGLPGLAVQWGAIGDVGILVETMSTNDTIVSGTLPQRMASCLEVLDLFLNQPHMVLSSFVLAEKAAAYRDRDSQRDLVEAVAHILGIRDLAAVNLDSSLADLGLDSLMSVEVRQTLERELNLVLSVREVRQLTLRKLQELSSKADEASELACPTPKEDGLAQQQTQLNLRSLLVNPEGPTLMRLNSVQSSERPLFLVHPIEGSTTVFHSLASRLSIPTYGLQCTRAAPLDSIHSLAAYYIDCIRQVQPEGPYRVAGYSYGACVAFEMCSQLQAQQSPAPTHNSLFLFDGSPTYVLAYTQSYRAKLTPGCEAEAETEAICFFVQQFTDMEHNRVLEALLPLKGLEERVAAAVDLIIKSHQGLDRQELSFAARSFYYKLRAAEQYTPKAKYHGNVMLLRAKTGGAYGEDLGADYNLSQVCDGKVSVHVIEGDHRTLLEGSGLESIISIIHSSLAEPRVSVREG
CRFR2-BP ag: agonists of human CRF-binding protein/CRF-R2 receptor complex | hit rate 0.46% among 350,000 | AID 588473 | activation, % at 13.2 µM | HEK293 CRF-R2/CRF-BP, calcium dye fluorescence (FLIPR); percent of saturating CRF peptide response;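 active = activation of at least 50%, plus an integration ratio under a set limit after plate pattern correction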;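 also: plate controls were neutral control wells without compound for no effect and CRF at EC100 for full effect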
Cardio protect: protects H9c2 cardiomyocytes from peroxide injury; protection from H2O2 cell death, % at 20 µM; hit rate 0.63% among 360,000; H2O2 injury protection, ATPLite, 2 h;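 active = compounds giving at least 50% protection of heart cells from peroxide-induced death in the single-dose screen, raw or plate-pattern-corrected value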;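 also: 0% = DMSO wells with peroxide and 100% = DMSO wells without peroxide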
PfG6PD inh: PfG6PD (Plasmodium falciparum) enzyme inhibition; PfGluPho enzyme, NADPH resazurin-diaphorase fluorescence; inhibition, % at 20 µM; hit rate 0.78% among 350,000; AID 504690;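 active = inhibition reaching at least a set limit at 20 µM in the primary screen, cut at about 59% in these data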;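 also: 0% = DMSO wells with substrate and 100% = DMSO wells lacking glucose-6-phosphate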
aDG glyco act: alpha-DG glycosylation activation. Pro5-aDG cells, alpha-DG glycosylation AlphaScreen (IIH6); 0% Pro5, 100% B10-LARGE cell signal. activation, % at 10 µM. hit rate 0.22% among 360,000. AID 624168;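 active = activation of at least 8% versus controls, or a plate z-score of at least 8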;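 also: Pro5 are CHO cells carrying HIG-tagged alpha-DG that lacks glycosylation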
CRFR2-BP antag: blocks CRF-induced signaling of the CRF-BP/CRF-R2 complex | HEK293 CRF-R2/CRF-BP, CRF-induced calcium fluorescence | inhibition, % at 11.8 µM | hit rate 0.59% among 350,000 | AID 588475;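 active = inhibition of the ligand-induced calcium signal above about 50% at the single tested concentration, limit read from the data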
* hit, by the source's call; . = no result given. Shown are actives, neighbours in structure and some others; about 3.2% of the full set was active somewhere.

SMILES | FAS TE block | CRFR2-BP ag | Cardio protect | PfG6PD inh | aDG glyco act | CRFR2-BP antag
O=C(CN1C(=O)CCC1=O)Nc1nc(-c2ccc3ccccc3c2)cs1 | 1 | 1 | -4 | 11 | 0 | -22
CCn1c(CCNC(=O)c2ccc(OC)cc2)nnc1SCc1ccc(Cl)c(Cl)c1 | 19 | 136* | -11 | 7 | 1 | -150
Cc1ccc(S(=O)(=O)Nc2ccc(O)c3ccccc23)c(C)c1 | 0 | -4 | -14 | 40 | 2 | 3
CC(=O)Cn1cnc2c(cnn2-c2ccc(C)c(C)c2)c1=O | -2 | -2 | -2 | 1 | 0 | 29
Cc1[nH]n(-c2ccccc2)c(=O)c1/C=N/N1C(=O)c2cccc3cccc(c23)C1=O | -7 | 62* | 40 | 6 | 0 | 22
Cc1ccc(C(C)C)c(OCC(=O)NNC(=O)Cn2[nH]c(=O)c3ccccc3c2=O)c1 | -2 | 0 | 70* | 0 | 0 | -1
O=C(Cn1cccc1C(=O)c1ccccc1)NCc1cccc(Cl)c1 | 7 | 2 | 1 | 9 | 0 | 0
Oc1ccc2ccccc2c1CN1CCCCC1 | -8 | 109* | -3 | 31 | 0 | 17
CCC(=O)c1ccc(N2CCN(C(=O)c3cc([N+](=O)[O-])ccc3N3CCN(C)CC3)CC2)c(F)c1 | 70* | 1 | 8 | 10 | 0 | -19
N#C/C(=C/c1ccc(O)c(O)c1)C(=O)NCc1ccc(Cl)cc1 | 8 | 6 | 65* | -12 | 0 | -30
Cc1c(C(=O)Nc2ccc3nc(N4CCOCC4)sc3c2)oc2ccccc12 | 31 | 0 | 58* | 25 | 0 | -1
Cc1nn2c(-c3cccc(NC(=O)c4ccco4)c3)nnc2c2ccccc12 | 1 | -1 | 80* | 2 | 0 | 0
O=C(/C=C/c1ccco1)Nc1nc(-c2ccccn2)cs1 | -4 | 2 | 50* | 31 | 2 | -6
CC(=O)NC(Cc1ccc(C)cc1)C(=O)NC1CCN(c2ncccc2[N+](=O)[O-])CC1 (stereo unspecified) | -3 | -3 | 11 | -9 | 0 | 60*
Cc1cccc(C(=O)NC(=S)NNC(=O)COc2c(C)cccc2C)c1 | 0 | 167* | -8 | -14 | 0 | -90
COc1cccc(NC(=O)CN(C)C(=O)Cn2[nH]c(=O)c3ccccc3c2=O)c1 | -4 | -1 | 40 | 17 | 0 | 0
O=c1c(O)c(-c2ccccc2)oc2cc(O)ccc12 | 7 | . | 79* | . | 0 | .
CC(=O)Nc1cc(-c2cccc(N)c2)cn2c(-c3ccc(C(C)=O)cc3)cnc12 | 1 | . | 39 | . | 0 | .
COC(=O)c1cc(OC)c(OC)cc1NC(=O)CCc1ccc(C)o1 | 1 | -3 | 0 | -7 | 0 | -3
Oc1cccc(C=NNc2ccccn2)c1 | -2 | -1 | -2 | 6 | 0 | 42
CCN(c1ccccc1)c1nc(C#N)nc(N(CC)c2ccccc2)n1 | 35 | 1 | -15 | -38 | 0 | 83*
CC(C)c1ccc(C(=O)Nc2nnc(S(=O)(=O)N3CCCCC3)s2)cc1 | 4 | -1 | -12 | -20 | 0 | -6
Cc1ccccc1-c1ccc(C(=O)NCc2ccccc2)o1 | 12 | -3 | -1 | 3 | 0 | 6
CN(C)c1ccc(C2C=C(c3ccc(Cl)cc3OC(F)F)Nc3ncnn32)cc1 (stereo unspecified) | -139 | 59* | -9 | 10 | 0 | -63
Cc1noc(C)c1COc1ccc(C(=O)OCC(=O)Nc2ccc3ccccc3c2)cc1 | 26 | 2 | -2 | 6 | 0 | 1
Cc1ccc(N(Cc2ccccc2F)S(C)(=O)=O)cc1C | 3 | -2 | 1 | -3 | 0 | 48
COc1cc2nc(C3CCC3)nc(N3CCN(c4ccccn4)CC3)c2cc1OC | 20 | 1 | 60* | 19 | 0 | -4
Nc1ccccc1Sc1nc2ccccc2[nH]1 | -114 | 0 | -1 | 62* | 0 | -20
COc1ccc(NS(=O)(=O)c2ccc(C)c(NC(=O)CN3C(=O)NC4(CCCC4)C3=O)c2)cc1 | -2 | 1 | -3 | 8 | 0 | -2
